Results: PubChem BioAssay (Tox21)
Inconclusive results are not listed. The source made the active and inactive calls. Calls come from the whole dose curve; as a rule, active = well fitted activation curve with a large enough effect in the signal ratio in the repeat runs (not every such curve was filed as active); inconclusive = weak or mixed curves; inactive = flat fitted curve, though single readings scatter; the % refers to the signal ratio.
% is set by controls: 0 for no effect and ±100 for the full control effect.

Assay: qHTS assay to identify small molecule agonists of the TGF-beta/Smad signaling pathway (AID 1346859)
Settings: SBE-bla HEK293T, TGF-beta/Smad beta-lactamase reporter, 5 h; series mostly up to 76.8 µM; activation: at the top concentration
From the text: U.S. Tox21 Program National Center for Advancing Translational Sciences [NCATS] NIH Chemical Genomics Center [NCGC] U.S. Environmental Protection Agency [EPA] National Institutes of Environmental Health Sciences [NIEHS] National Toxicology Program [NTP] U.S. Food and Drug Administration [FDA] Tox21 Assay Overview: Transforming growth factor beta (TGF-beta) superfamily consists of a large number of structurally related dimeric proteins that act as hormones or local mediators in regulating a wide range of biological functions. This superfamily includes TGF-betas themselves, the bone morphogenetic proteins (BMPs) and the activins. These ligands induce oligomerization of serine/threonine receptor kinases and phosphorylate the cytoplasmic signaling molecules of Smad protein family. CellSensor SBE-bla HEK 293T cell line (Life Technologies, Carlsbad, CA), responsive to TGF-beta was used to screen Tox21 10K compound library for identification of agonists/antagonists of the Smad signaling pathway. This cell line contains a beta-lactamase reporter gene under control of the Smad binding element (SBE) stably integrated into HEK 293T cells.
Tox21 Assay Protocol Summary: SBE-bla HEK 293T cells were dispensed at 4,000/well in 6 uL of assay medium into black wall/clear-bottom 1536-well plates using a Multidrop Combi (ThermoFisher Scientific, Waltham, MA) dispenser. After the assay plates were incubated at 37 C and 5% CO2 for an overnight, 23 nL of compounds dissolved in DMSO, positive controls or DMSO only was transferred to the assay plate by a Pintool station (Kalypsys, San Diego, CA). The assay plates were incubated at 37 C and 5% CO2 for 5 hr. One uL of LiveBLAzer B/G FRET substrate (Life Technologies) was added using a Flying Reagent Dispenser (Aurora Discovery, San Diego, CA) and the plates were incubated at room temperature for 2 hr. Fluorescence intensity (405 nm excitation, 460 nm and 530 nm emissions) was measured using an Envision plate reader (PerkinElmer, Shelton, CT).
With Cc1occc1C(=O)Nc1ccc(C(=O)N2CCC(F)(F)/C(=C\C(=O)N3CCC(N4CCCCC4)CC3)c3ccccc32)cc1 the “activation” value was 0.892% [at 35.3 µM] (inactive).
With CCOC(=O)/C=C/C(=O)O the “activation” value was 3.28% (inactive).
For CC(C)C(=O)O, the “activation” value was -10.6% (inactive).
With CC1=CC(O)CC(C)(C)C1 (stereo not given) the “activation” value was -0.467% (inactive).
In the case of CCOC(=O)C(C)Oc1ccc(Oc2nc3ccc(Cl)cc3o2)cc1 (stereo not given), the “activation” value is reported as 0.188% (inactive).
With Nc1nc(Cl)nc2c1ncn2[C@@H]1O[C@H](CO)[C@@H](O)[C@@H]1F the “activation” value was 2.64% [at 35.3 µM] (inactive).
With CC1CC(O)CC(C)(C)C1 (stereo not given) the “activation” value was 0.154% (inactive).
In the case of COc1cc2ncnc(Nc3ccc(F)c(Cl)c3)c2cc1OCCCN1CCOCC1, the “activation” value is reported as -1.64% [at 35.3 µM] (inactive).
With CO/N=C1\CN(c2nc3c(cc2F)c(=O)c(C(=O)O)cn3C2CC2)CC1CN (stereo not given) the “activation” value was 0.0118% [at 35.3 µM] (inactive).
In the case of CN(C)CCOC1=Cc2ccccc2Sc2ccc(Cl)cc21, the “activation” value is reported as -1.9% [at 35.3 µM] (inactive).
In the case of CCN(Cc1cccc(S(=O)(=O)O)c1)c1ccc(C(=C2C=CC(=[N+](CC)Cc3cccc(S(=O)(=O)[O-])c3)C=C2)c2ccccc2)cc1, the “activation” value is reported as -0.404% [at 35.3 µM] (inactive).
With CNCCCC1c2ccccc2C=Cc2ccccc21 the “activation” value was -4.81% [at 35.3 µM] (inactive).
In the case of CC(C)(C)C(=O)C(Oc1ccc(Cl)cc1)n1ccnc1 (stereo not given), the “activation” value is reported as -0.48% [at 35.3 µM] (inactive).
For CC(CCO)CCc1ccccc1 (stereo not given), the “activation” value was 2.19% (inactive).
In the case of Nc1c(I)cc(I)c(C(=O)N(CCC(=O)O)c2ccccc2)c1I, the “activation” value is reported as -0.0623% [at 35.3 µM] (inactive).
In the case of O=C(CCCCCCC(=O)Nc1ccccc1)NO, the “activation” value is reported as -8.68% [at 35.3 µM] (inactive).
With O=C(O)c1snc(Cl)c1Cl the “activation” value was -0.817% (inactive).
With Cc1c(C(=O)NN2CCCCC2)nn(-c2ccc(Cl)cc2Cl)c1-c1ccc(Cl)cc1 the “activation” value was -6.19% [at 35.3 µM] (inactive).
With Cn1c(=O)c2c(ncn2CC(=O)O)n(C)c1=O the “activation” value was 2.7% [at 35.3 µM] (inactive).
With Cc1cc(O)c(C(C)C)cc1Cl the outcome was “inactive”.
With O=C(O)c1cccc(O)c1 the “activation” value was -0.372% (inactive).
In the case of CCCCCCCCSCCO, the “activation” value is reported as 2.12% (inactive).
For O=C(CCCN1CCC(O)(c2ccc(Br)cc2)CC1)c1ccc(F)cc1, the “activation” value was -2.64% [at 35.3 µM] (inactive).
With C=CC(=C)CCCC(C)(C)OC(C)=O the “activation” value was -0.606% (inactive).
In the case of COCc1c(C(C)C)nc(C(C)C)c(/C=C/[C@@H](O)C[C@@H](O)CC(=O)O)c1-c1ccc(F)cc1, the “activation” value is reported as -8.05% [at 35.3 µM] (inactive).
In the case of C1COCO1, the “activation” value is reported as -1.73% (inactive).
With CC(=O)[C@H]1CC[C@H]2[C@@H]3C[C@H](C)C4=CC(=O)CC[C@]4(C)[C@H]3[C@@H](O)C[C@]12C the “activation” value was -2.96% [at 35.3 µM] (inactive).
In the case of CC(C)CCCCCCOC(=O)CCCCC(=O)OCCCCCCC(C)C, the “activation” value is reported as 0.58% (inactive).
With CCCCCCCCCCCCCCCCBr the activation was -2.16% [at 15.8 µM] (inactive).
For CCC(=O)Oc1ccc(/C(CC)=C(\CC)c2ccc(OC(=O)CC)cc2)cc1, the “activation” value was 7.53% (inactive).
For CCCC1C(CC)=CC(CC)=CN1c1ccccc1 (stereo not given), the “activation” value was -1.45% (inactive).
With C[N+]1(C)CCC(=C(c2ccccc2)c2ccccc2)CC1 the “activation” value was -1.05% [at 35.3 µM] (inactive).
With CCCCCC=CCC=CCCCCCCCC(=O)OCC the “activation” value was -6.15% [at 35.3 µM] (inactive).
For O=C(CS)OCCOC(=O)CS, the “activation” value was 2.47% (inactive).
With Cc1ccnc2ccccc12 the “activation” value was -0.186% (inactive).
For CC(=O)[C@H]1CC[C@H]2[C@@H]3C=CC4=CC(=O)CC[C@@]4(C)[C@@H]3CC[C@]12C, the “activation” value was 0.645% [at 35.3 µM] (inactive).
With C(=C\c1ccccc1)/CN1CCN(C(c2ccccc2)c2ccccc2)CC1 the “activation” value was 0.195% [at 35.3 µM] (inactive).
For C[N+](C)(C)CCOC(N)=O, the “activation” value was 5.71% [at 35.3 µM] (inactive).
In the case of CNC(=S)NC, the “activation” value is reported as -4.48% (inactive).
With COC(OC)(C(=O)c1ccccc1)c1ccccc1 the “activation” value was 0.0118% (inactive).
